Assay [1] can be described thus: Quantitative highthroughput screen to assess conditional lethalithy of NOMO1 cells grown in RPMI1640 with untreated serum (RPMI+s) (AID 1963876). Further: nearly all actives have a fitted effect of over 35% in size.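 On viability: 100% = DMSO wells and 0% = empty wells without cells.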 The method, boiled down: (§1)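 Each medium arm—HPLM with 10% dialyzed FBS, or RPMI1640 with 5 mM glucose and 10% untreated or dialyzed FBS—was screened against an 11-point, 3-fold compound titration for 48 h at 37 °C, with CellTiter-Glo luminescence as endpoint.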

The nature of assay [2]: Quantitative highthroughput screen to assess conditional lethalithy of NOMO1 cells grown in RPMI1640 with dialyzed fetal bovine serum (RPMI+ds) (AID 1963877). Further: nearly all actives have a fitted effect of over 30% in size.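 On viability: series mostly up to about 46 µM; 100% = DMSO control wells and 0% = empty wells.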 The method, boiled down: as §1
Assay [3] in a line: Quantitative highthroughput screen to assess conditional lethalithy of NOMO1 cells grown in Human Plasma-Like Medium with dialyzed fetal bovine serum (HPLM+ds) (AID 1963878). Further: nearly all actives have a fitted effect of over 35% in size.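 On viability: 100% = DMSO wells and 0% = empty wells on each plate.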 The method in brief: as §1
Assay [4] in a line: Quantitative highthroughput screen to assess conditional lethalithy of P12 Ichikawa cells grown in Human Plasma-Like Medium with dialyzed fetal bovine serum (HPLM+ds) (AID 1963879). Further: nearly all actives have a fitted effect of over 35% in size. On viability: series mostly up to about 46 µM. The following applies: Potency: viability. The method in brief:
as §1

Assay [5] in a line: Quantitative highthroughput screen to assess conditional lethalithy of P12 Ichikawa cells grown in RPMI1640 with dialyzed fetal bovine serum (RPMI+ds) (AID 1963880). Further: nearly all actives have a fitted effect of over 35% in size.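 On viability: 100% = DMSO wells and 0% = empty wells on each plate.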 Conditions: Potency: P12-Ichikawa viability. The method in brief:
as §1

Assay [6] is described as follows: Quantitative highthroughput screen to assess conditional lethalithy of P12 Ichikawa cells grown in RPMI1640 with untreated serum (RPMI+s) (AID 1963881). Further: nearly all actives have a fitted effect of over 35% in size.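 On viability: series mostly up to about 46 µM; 100% = DMSO wells and 0% = empty wells without cells.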 Conditions: Potency: viability. The method, boiled down: as §1
The nature of assay [7]: Quantitative highthroughput screen to assess conditional lethalithy of SEM cells grown in Human Plasma-Like Medium with dialyzed fetal bovine serum (HPLM+ds) (AID 1963882). Further: nearly all actives have a fitted effect of over 35% in size. On viability: series mostly up to about 46 µM. The method, boiled down:
as §1

Assay [8] can be described thus: Quantitative highthroughput screen to assess conditional lethalithy of SEM cells grown in RPMI1640 with unreated serum (RPMI+s) (AID 1963883). Further: nearly all actives have a fitted effect of over 35% in size.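 On viability: 100% = DMSO wells and 0% = empty wells without cells.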 The method in brief: as §1
Assay [9] can be described thus: Quantitative highthroughput screen to assess conditional lethalithy of SEM cells grown in RPMI1640 with dialyzed fetal bovine serum (RPMI+ds) (AID 1963884). Further: nearly all actives have a fitted effect of over 35% in size.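 On viability: series mostly up to about 46 µM; 100% = DMSO control wells and 0% = empty wells without cells.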 The method, boiled down:
as §1

Assay [10] is described as follows: Cellular viability qHTS for adrenocortical cancer (ACC) cell line SW-13 (AID 1963989). Further: nearly all actives have a fitted effect of over 65% in size.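 On activity (max response): cells grown in serum-free medium with ITS supplement; on the % scale 0 is the no-effect control and ±100 the full control effect.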 The following applies: SW-13 ACC cells viability, CellTiter-Glo, 48 h; activity (max response): active compounds read low. The method in brief: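 IC50 and maximal-response values come from four-parameter logistic fits of titration data. SW-13 cells in serum-free medium received compounds (up to 46 uM final) for 48 h before CellTiter-Glo luminescence.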
(qHTS replaces the single test concentration by a dilution series.)

Assay [11] in a line: Cellular viability qHTS for adrenocortical cancer (ACC) cell line NCI-H295R (AID 1963990). Further: nearly all actives have a fitted effect of over 60% in size. The method in brief: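 Adrenocortical carcinoma cells, suspended at 300 000 cells/mL in serum-free DMEM plus ITS, rested overnight before pin transfer of compound. After two days' incubation, ATP-dependent luminescence was recorded and curve-fitted.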

Values joined by “and” are separate entries in the source; they are usually repeats but may differ in a detail not shown here. Equal entries are not always repeated. Inconclusive results are not listed. Values without a mark were called inactive. Active and inactive are the calls of the source. The call rests on the fitted dose curve; in most records, active means well fitted curve in the direction sought with a large enough effect; inconclusive means small, poorly fitted or top-dose-only effect, or another doubt; inactive means no such curve, though single readings can be large; an effect the other way counts as inactive or inconclusive.
Potency means the concentration at half of the fitted maximal effect.

With `COc1cccc(Nc2c(C(N)=O)cnc3c(C)cc(S(=O)(=O)c4cccc(C(=O)N(C)C)c4)cc23)c1`, the Potency result in assay [1], in assay [2], in assay [3], in [4], in assay [5] and in [6] was “inactive” each time. Moreover, the Potency result in [7], in assay [8], in assay [9] and in assay [11] was “inactive” throughout. The activity (max response) in assay [10] was 11.8%.

On to `CN(C)CCC=C1c2ccccc2COc2ccc(CC(=O)O)cc21`, for which the Potency result in assay [1], in assay [2], in assay [3], in assay [4], in [5] and in assay [6] was “inactive” each time. The Potency entry in assay [7] and in assay [9] was “inactive” in each case.

For the compound `O=[N+]([O-])c1ccc(Nc2ccccc2-c2ccccc2)c2nonc12`, the Potency entry in [1], in [2], in assay [3], in assay [4], in [5] and in assay [6] was “inactive” each time. Also, the Potency in assay [10] is 8910 nM (active); in assay [11] it was 11200 nM (active).

Regarding `N[C@@H](Cc1c[nH]c2ccc(O)cc12)C(=O)O`, the Potency result in [1], in assay [2], in assay [3], in [4], in assay [5] and in assay [6] was “inactive” each time. The Potency entry in [7] and in assay [11] was “inactive” in each case. In [10], the activity (max response) is 10.6%.

As to `Cc1cc(C=c2sc3nc4ccccc4n3c2=O)c(C)n1-c1ccccc1`, the Potency result in assay [1], in [2], in assay [3], in [4], in [5] and in assay [7] was “inactive” in each case. Further, the Potency result in assay [8] and in assay [9] was “inactive” throughout.

With `O=C(C=Cc1cccc(S(=O)(=O)Nc2ccccc2)c1)NO`, the Potency in assay [1] is 17100 nM (active); in [2] it was 12100 nM (active); in [3], 13600 nM (active); in [4] it was 4810 nM (active); in assay [5] it was 6050 nM (active); in assay [6] it was 4290 nM (active). For the same compound, the Potency in assay [8] is 605 nM (active); in assay [9], 762 nM (active).

In the case of `Cc1ccc2c(c1)c1c(n2CCc2ccc(C)nc2)CCN(C)C1`, the Potency result in assay [1], in [2], in [3], in assay [4], in assay [5] and in [7] was “inactive” in each case. Also, the Potency result in [8] and in assay [9] was “inactive” in each case.

On to `O=C(O)C=Cc1ccc(Cn2ccnc2)cc1`, for which the Potency result in [1], in [2], in assay [3], in [4], in [5] and in assay [7] was “inactive” each time. Also, the Potency entry in [8] and in [9] was “inactive” each time.

`C#CCN(C)CC1=Cc2ccccc2Oc2ccccc21`: the Potency result in assay [1], in assay [2], in assay [3], in assay [4], in assay [5] and in [6] was “inactive” throughout. Further, the activity (max response) in assay [10] was 0.599%.

With `CN(C)CC=CC(=O)Nc1cc2c(Nc3ccc(F)c(Cl)c3)ncnc2cc1O[C@H]1CCOC1`, the Potency is 1870 nM (active) in [1]; 1870 nM (active) in assay [2]; 1660 nM (active) in assay [3]; 1660 nM (active) in assay [4]; 2350 nM (active) in assay [5]; 1050 nM (active) in assay [7]. The values for the Potency in assay [8] and in [9] were 743 nM (active) and 1180 nM (active), respectively.

Consider `O=C(C=Cc1cccnc1)NCCCCC1CCN(C(=O)c2ccccc2)CC1`, for which the Potency in assay [1] was 5.9 nM (active); in assay [2], 3.3 nM (active); in assay [3], 2.6 nM (active); in assay [4], 3 nM (active); in [5] it was 5.3 nM (active); in assay [6], 4.7 nM (active). Further, the Potency in [8] was 2.6 nM (active).

In the case of `COCCCOc1ccnc(CS(=O)c2nc3ccccc3[nH]2)c1C` (centres undefined), the Potency entry in assay [1], in assay [2], in assay [3], in assay [4], in [5] and in [6] was “inactive” each time. The Potency result in assay [7], in assay [9] and in assay [11] was “inactive” in each case. For the same compound, the activity (max response) in assay [10] is 10.6% and -5.29%.

For `O=C1c2c(O)cccc2[C@@H]([C@@H]2O[C@H](CO)[C@@H](O)[C@H](O)[C@H]2O)c2cc(CO)cc(O)c21`, the Potency result in assay [1], in assay [2], in assay [3], in assay [4], in assay [5] and in assay [6] was “inactive” throughout. The Potency result in assay [8] was “inactive”.

With `CC(C)c1ccc2oc3nc(N)c(C(=O)O)cc3c(=O)c2c1`, the Potency entry in [1], in [2], in assay [3], in assay [4], in assay [5] and in assay [7] was “inactive” in each case. For the same compound, the Potency result in [9] and in [11] was “inactive” in each case. The activity (max response) in assay [10] is -3.22% and -4.54%.

For `O=C(C=CC=Cc1ccc2c(c1)OCO2)N1CCCCC1`, the Potency entry in [1], in assay [2], in [3], in [4], in assay [5] and in assay [6] was “inactive” in each case. The Potency result in [9] was “inactive”.

On to `CN1CCN2c3ncccc3Cc3ccccc3C2C1` (centres undefined), for which the Potency entry in assay [1], in assay [2], in assay [3], in assay [4], in assay [5] and in assay [7] was “inactive” each time. Moreover, the Potency entry in [8] and in assay [9] was “inactive” each time. Moreover, the activity (max response) in assay [10] is -3.47%.

As for `CS(=O)(=O)c1ccc(Oc2cc(F)cc(C#N)c2)c2c1[C@H](O)C(F)(F)C2`, the Potency entry in assay [1], in assay [2], in [3], in assay [4], in assay [5] and in assay [6] was “inactive” throughout. For the same compound, in assay [11], the Potency entry is “inactive”. In addition, in assay [10], the activity (max response) was 10.8%.

On to `O=C(O)[C@H](Cc1c[nH]c2ccccc12)N1C(=O)c2ccccc2C1=O`, for which the Potency result in assay [1], in assay [2], in assay [3], in [4], in assay [5] and in assay [6] was “inactive” throughout. The Potency result in assay [7] and in [11] was “inactive” throughout. Moreover, the activity (max response) in [10] is -15.6%.

As to `CCOC(=O)C1=C[C@@H](OC(CC)CC)[C@H](NC(C)=O)[C@@H](N)C1`, the Potency result in [1], in assay [2], in assay [3], in [4], in assay [5] and in assay [6] was “inactive” in each case. Also, the Potency result in assay [8] and in assay [9] was “inactive” each time. In addition, the activity (max response) in assay [10] is 7.32%.

For `O=NN(CCCl)C(=O)NCCCl`, the Potency result in assay [1], in [2], in assay [3], in [4], in assay [5] and in [6] was “inactive” each time. Moreover, the Potency entry in assay [9] and in assay [11] was “inactive” each time. In addition, the activity (max response) in [10] is 15.2%.

Turning to `CS[C@H]1SC[C@@H]2C(=O)N(C)[C@H](C(C)C)C(=O)OC[C@H](NC(=O)c3cnc4ccccc4n3)C(=O)N[C@H](C)C(=O)N(C)[C@@H]1C(=O)N(C)[C@H](C(C)C)C(=O)OC[C@H](NC(=O)c1cnc3ccccc3n1)C(=O)N[C@H](C)C(=O)N2C`, the Potency was 20.9 nM (active) in assay [1]; 20.9 nM (active) in assay [2]; 14.8 nM (active) in assay [3]; 20.9 nM (active) in assay [4]; 10.5 nM (active) in assay [5]; 14.8 nM (active) in assay [6]. Besides, the Potency in assay [8] is 2.6 nM (active).

(Values after PubChem BioAssay (NCATS).)
